Compound activity deposited in PubChem BioAssay by National Center for Advancing Translational Sciences (NCATS).
rTrxR1 inhibitor: rat TrxR1 inhibition. O89049. recombinant rTrxR1, NADPH fluorescence consumption, selenite substrate. Potency, µM (series often up to 114 µM), hits mostly inhibitors. 390,000 tested, 1% active; also: nearly all actives have a fitted effect of over 65% in size
Target sequence (O89049 whole entry, looked up): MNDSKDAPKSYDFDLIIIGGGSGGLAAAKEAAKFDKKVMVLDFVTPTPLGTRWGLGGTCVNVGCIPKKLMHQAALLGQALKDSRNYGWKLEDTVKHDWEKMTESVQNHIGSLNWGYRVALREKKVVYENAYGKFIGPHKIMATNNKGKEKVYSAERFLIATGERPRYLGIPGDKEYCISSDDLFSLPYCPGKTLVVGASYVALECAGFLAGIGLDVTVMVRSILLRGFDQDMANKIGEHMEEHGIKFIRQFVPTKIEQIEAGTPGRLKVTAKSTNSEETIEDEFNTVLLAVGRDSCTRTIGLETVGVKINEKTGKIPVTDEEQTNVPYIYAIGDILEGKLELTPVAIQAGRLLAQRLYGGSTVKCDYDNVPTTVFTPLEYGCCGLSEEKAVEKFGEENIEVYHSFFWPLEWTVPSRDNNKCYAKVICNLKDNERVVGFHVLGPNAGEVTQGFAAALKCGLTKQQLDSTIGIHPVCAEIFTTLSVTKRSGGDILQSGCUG
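Rat TrxR1 (90 nM in the dispensed reagent) was pre-reduced with 400 uM NADPH for 5 min at room temperature, then incubated with compound for 15 min. After 400 uM selenite was added, NADPH fluorescence (Ex 340/Em 450 nm) was followed for 8 min.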
IDH1 R132H inh: human IDH1 R132H inhibition | Potency, µM (top dose mostly 76.6 µM), most hits filed as inhibitors | IDH1-R132H enzyme, NADPH consumption, diaphorase/resazurin fluorescence | 390,000 tested, 0.093% active; also: nearly all actives have a fitted effect of over 65% in size
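IDH1-R132H (0.5 ug/mL) preincubated 30 min with compound, then NADPH (0.016 mM) and alpha-KG (2 mM) added; 80 min at RT, pH 7.5. Remaining NADPH coupled via diaphorase/resazurin to fluorescence (540/590 nm); concentration-response curves normalized to no-enzyme control.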
VDR inhibitor: vitamin D3 receptor (human) inhibition | P11473 | VDR-SRC2-3 peptide fluorescence polarization, 2 h | Potency, µM, most hits filed as inhibitors | 400,000 tested, 0.93% active | AID 504847
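Reagent solutions, kept cold and dark, are dispensed first; compounds are then pinned in at 23 nl, plates briefly spun, and incubated 2 h at ambient temperature. Inhibition of VDR–SRC2-3 peptide binding is read by fluorescence polarization.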
Sfp inh: inhibitors of Bacillus subtilis Sfp phosphopantetheinyl transferase; Biochemical Sfp PPTase activity, qHTS; AID 1490; 310,000 tested, 3.5% active; Potency, µM, actives largely listed as inhibitors;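 also: the enzyme is Sfp with the accession as filed and its product quenches rhodamine fluorescence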
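Step 1, compound plus 15 nM Sfp-PPTase, 15 min, room temperature. Step 2, add rhodamine-CoA (5 uM) and BHQ-2-YbbR (12.5 uM). Step 3, read 525/598 nm fluorescence at 0 and 30 min.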
TrxR1 substrate: rat thioredoxin reductase 1 substrate activity. Potency, µM (doses to about 114 µM). AID 588456. purified TrxR1 substrate turnover, NADPH consumption readout. 390,000 tested, 0.01% active; also: nearly all actives have a fitted effect of over 50% in size
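Rat TrxR1, dispensed at 90 nM, was prereduced with 400 uM NADPH (final) for 5 min at ~22 deg C, then incubated with compound 15 min before 400 uM selenite. A first-read NADPH fluorescence drop versus no-compound background flagged substrates.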
PLK1 PBD inh: blocks phosphopeptide binding to human PLK1 polo-box domain; Potency, µM, actives largely listed as inhibitors; Plk1 PBD binding of FITC phosphopeptide, fluorescence polarization; P53350; 360,000 tested, 2.8% active; also: series mostly up to about 57 µM; nearly all actives have a fitted effect of over 65% in size
A number is an active result; – = inactive; ? = inconclusive; · = not tested or not shown; ! = not confirmed by another sample; [ ] = dose if it differs, or a comment. In the library only some 5.2% were active in any assay of this set; here they are far more common. Calls follow the shape of the dose curve; as a rule, active = well fitted curve in the direction sought with a large enough effect; inconclusive = small, poorly fitted or top-dose-only effect, or another doubt; inactive = no such curve, though single readings can be large; an effect the other way counts as inactive or inconclusive.

SMILES	rTrxR1 inhibitor	IDH1 R132H inh	VDR inhibitor	Sfp inh	TrxR1 substrate	PLK1 PBD inh
O=C(COc1ccccc1/C=C1/NC(=O)NC1=O)Nc1ccccc1	–	–	?	–	–	3.36µM
Oc1ccc2c3c1O[C@H]1c4c(c5ccccc5n4Cc4ccccc4)C[C@@]4(O)C(C2)N(CC2CC2)CC[C@]314	·	·	?	–	·	·
CCOc1cc(-c2c(C#N)c(=O)[nH]c3c2c(C)nn3-c2ccc(F)cc2)ccc1O	–	–	–	–	–	?
COc1cc(/C=C/C(=O)c2c(O)n(CCc3ccccc3)c(=O)[nH]c2=O)ccc1O	?	–	44.7µM	–	–	–
CCOc1cccc(OCC)c2c(C)[n+](CC3CCCO3)c(C)c1-2 (stereo not given)	–	–	–	56µM	–	–
CNC(=S)S	·	·	?	–	·	·
COc1ccccc1N1C(=O)NC(=O)/C(=C\c2cnn(-c3ccccc3)c2)C1=O	–	–	?	31.6µM	–	3.36µM
CCOC(=O)c1ncc2[nH]c3ccc(OCc4ccccc4)cc3c2c1COC	·	·	–	–	·	·
O=C1NC(=S)N(Cc2ccco2)C(=O)/C1=C\c1cccs1	·	·	·	20µM	·	·
CN1Cc2c(ccc3c2OCO3)C2C(O)Cc3cc4c(cc3C21)OCO4 (stereo not given)	·	·	·	–	·	·
COc1ccc(NC(=O)CSc2oc(-c3cccs3)nc2S(=O)(=O)c2ccccc2)c(OC)c1	?	–	–	·	–	·
COc1cc2[nH]c(=O)n(-c3ccccc3)c(=O)c2cc1OC	–	–	–	–	–	–
CCN(CC)c1ccc(/C=C2/C(=O)NC(=O)N(Cc3ccco3)C2=O)cc1	35µM	–	?	50µM	–	?
CC1Cc2ccccc2CN1 (stereo not given)	–	·	·	·	–	·
CCn1c(O)c(C=Nc2ccc(N3CCOCC3)cc2)c(=O)n(CC)c1=S	–	–	–	–	–	21µM
COc1cc(C(c2c(C)[nH]n(-c3ccccc3)c2=O)c2c(C)[nH]n(-c3ccccc3)c2=O)cc(OC)c1OC	?	–	?	–	–	2.12µM
C[C@H](CCC(=O)O)C[C@H](C)C[C@H](C)C(=O)/C=C(\O)[C@H](C)C[C@H](C)C/C=C/[C@@H](C)[C@@H](O)[C@@H](C)[C@@H](O)C[C@@H]1CC[C@@](C)(C2CC[C@@](C)([C@@H](C)O)O2)O1 (stereo not given in full)	·	·	?	–	·	·
CCOC(=O)c1cc(CC)sc1/N=C/c1c(O)[nH]c(=S)[nH]c1=O	?	–	?	8.91µM	–	–
O[C@@H]1CCCC[C@@H]1N1CCC(c2ccccc2)CC1	·	·	–	–	·	·
CCCCn1c(N)c(C(=O)NCc2cccs2)c2nc3ccccc3nc21	–	–	89µM	–	–	–
O=C(c1ccc(CNS(=O)(=O)c2ccccc2)cc1)N1CCC2(CC1)OCCO2	–	–	–	–	–	21µM
O=c1c2ccccc2nc(CN2CCOCC2)n1-c1ccccc1F	–	–	–	–	–	–
Oc1ccc2c(c1)[C@@]13CCCCC1[C@@H](C2)N(CC1CCC1)CC3 (stereo not given in full)	·	·	–	–	·	·
CCOP(=S)(OCC)OCCSCC	·	·	–	–	·	·
C=C[C@H]1CN2CC[C@H]1C[C@H]2c1[nH]c2ccccc2c1CCO	·	·	–	–	·	·
SMILES	rTrxR1 inhibitor	IDH1 R132H inh	VDR inhibitor	Sfp inh	TrxR1 substrate	PLK1 PBD inh
CCCCCCCCCCCCCCCC[n+]1ccccc1	–	–	–	50.1µM!	–	–
CCN(CC)c1ccc(N=Cc2c(O)n(Cc3ccccc3)c(=O)[nH]c2=O)cc1	–	–	–	–	–	–
CC(C)C[C@H](NC(=O)[C@@H](N)Cc1ccccc1)C(=O)N[C@@H](Cc1ccccc1)C(=O)N[C@@H](CCC(N)=O)C(=O)N1CCC[C@H]1C(=O)N[C@@H](CCC(N)=O)C(=O)N[C@@H](CCCN=C(N)N)C(=O)N[C@@H](Cc1ccccc1)C(N)=O	·	·	–	–	·	·
C=CCN1CCC23c4c5ccc(O)c4OC2/C(=N/N=C2\CCC4(O)C6Cc7ccc(O)c8c7C4(CCN6CC=C)C2O8)CCC3(O)C1C5 (stereo not given)	·	·	–	–	·	·
O=C1CC(N2CC=C(c3ccc(F)cc3)CC2)C(=O)N1c1ccc(F)cc1 (stereo not given)	?	–	–	–	–	–
CCCCn1c(NC(=O)c2ccco2)c(C(=O)OCC)c2nc3ccccc3nc21	?	–	–	50µM	–	–
CCOCCCn1c(N)c(C(=O)Nc2sc3c(c2C(=O)OC)CCCC3)c2nc3ccccc3nc21	–	–	–	?	–	–
O=C(c1ccc(CS(=O)(=O)c2ccccc2)o1)N1CCC2(CC1)OCCO2	28µM	–	–	–	–	–
COc1cccc(N2C(=O)NC(=O)/C(=C/c3ccc4c(c3)Cc3ccccc3-4)C2=O)c1	14.1µM	–	?	56.2µM	–	3.36µM
O=c1[nH]c(=S)[nH]c(O)c1/C=N/N1CCOCC1	–	–	–	?	–	–
CCOc1nc(NC(C)C)nc(N2CC3CC(C2)c2cccc(=O)n2C3)n1 (stereo not given)	–	–	?	–	–	7.5µM
CCCCOC(=O)N(C)SN(C)C(=O)Oc1cccc2c1OC(C)(C)C2	·	·	3.16µM	–	·	·
C[C@H]1CC[C@@]2(C)[C@@H](CC[C@@H]3[C@@H]2CC[C@]2(C)[C@@H](O)CC[C@@H]32)C1	–	–	–	–	–	27µM
C[C@]12CC[C@@H]3c4ccc(O[C@@H]5O[C@H](C(=O)O)[C@@H](O)[C@H](O)[C@H]5O)cc4CC[C@H]3[C@@H]1C[C@@H](O)[C@@H]2O	–	–	–	79.4µM	–	–
CCCN1CCO[C@@H]2c3cc(O)ccc3OC[C@@H]21	·	·	–	56µM	·	·
Cc1ccc(/C=C2/C(=O)NC(=O)N(CCc3ccc(F)cc3)C2=O)o1	?	–	–	56µM	–	0.84µM
CC(=O)NC1N=C(C)N(c2ccccc2)C1=O (stereo not given)	–	–	?	40µM	–	27µM
CCOC(=O)c1c(/N=C/C2C(=O)NC(=O)NC2=O)sc2c1CCC2	–	–	–	35.5µM	–	–
